# Assay results reported in the supplement of paper PMC10941209.
# Tested on: HFF
# Assay: cell viability relative to DMSO control; higher = less cytotoxic
# Settings: 1 µM; 72 h
# Description: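 Single-dose cytotoxicity screen of the MMV Pandemic Response Box at 1 uM on human foreskin fibroblasts (HFF), 72 h at 37 C. Viability measured by MTT (OD 550 nm) and normalised to the DMSO control (% survival).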
row,SMILES,cell viability
1,COc1ccccc1NC(=O)c1ccccc1Sc1ccc([N+](=O)[O-])cc1,55.7%
2,O=C(CSc1nnc(Br)n1-c1ccc(C2CC2)c2ccccc12)Nc1ccc(C(=O)O)cc1Cl,66.5%
3,NC(=O)c1[nH]c2ccc(S(N)(=O)=O)cc2c1-c1ccccc1,75.8%
4,CC(=N)N1CC[C@H](SC2=C(C(=O)O)N3C(=O)[C@@H]([C@@H](C)O)[C@H]3C2)C1,63.8%
5,O=C(NCc1ccc(F)cc1)c1c(O)c2ncccc2[nH]c1=O,50.8%
6,CC[N+]1(C/C2=C/CCCCCC2)CCC(NC(=O)C2c3cc(Cl)ccc3Oc3ccc(Cl)cc32)CC1 (stereo not given),65.6%
7,CC[C@H](CO)Nc1nc(NCc2ccccc2)c2ncn(C(C)C)c2n1,68.9%
8,O=C(N[C@H](CCS)C(=O)N[C@H](Cc1ccccc1)C(=O)O)c1cc2ccccc2[nH]1,67.6%
9,OB1OCc2c1ccc(Cl)c2F,68.5%
10,Nc1nc(-c2ccccc2)nc2c1ncn2[C@@H]1O[C@H](COS(=O)(=O)NC(=O)c2ccccc2O)[C@@H](O)[C@H]1O,72.2%
11,CCc1cc(CCCOc2c(C)cc(-c3noc(C(F)(F)F)n3)cc2C)on1,69.3%
12,Cc1nc2ccc(Oc3ccccc3)cc2c2c1CCN2CCc1ccccc1,76.7%
13,CCC[C@H](NC(=O)[C@@H]1[C@H]2CCC[C@H]2CN1C(=O)[C@@H](NC(=O)[C@@H](NC(=O)c1cnccn1)C1CCCCC1)C(C)(C)C)C(=O)C(=O)NC1CC1,61.8%
14,Cc1ccc(N2CCC(CCOc3ccc(S(C)(=O)=O)cc3)CC2)nn1,68.1%
15,Oc1ccc(NCc2ccccc2OCc2ccccc2)cc1,70.1%
16,CCc1cc(O)c(Oc2cccnc2N)cc1F,65.5%
17,CN(C)CCCNC(=O)c1ccc(-c2cc(O)c3ncccc3c2)cc1,67.8%
18,O=C(CC1Sc2ncnn2C1=O)Nc1ccc(Br)cc1 (stereo not given),59.7%
19,NCc1ccc(S(N)(=O)=O)cc1,61.5%
20,CCCNc1ccc(S(=O)(=O)Nc2cc(C)on2)cc1,69.3%

row,SMILES,cell viability
1,COC(=O)Nc1nc2cc(Sc3ccccc3)ccc2[nH]1,71.9%
2,C[Si]1(C)CCN(Cc2cc(-c3ccc(Cl)cc3)n(-c3ccc(Cl)cc3)n2)CC1,82.5%
3,NC(=O)[C@@H]1CC[C@@H]2CN1C(=O)N2OS(=O)(=O)O,69.1%
4,CC[C@@H]1C(=O)OC[C@@H]1Cc1cncn1C,62.8%
5,Nc1nc(O)c2ncn([C@@H]3O[C@H](CO)[C@@H](O)[C@H]3F)c2n1,68.9%
6,CSc1ccc2c(c1)C(N1CCN(C)CC1)Cc1ccccc1S2 (stereo not given),65%
7,CC(C)(C)c1ccc(C(Cn2cccc(C(F)(F)F)c2=O)NC2Cc3ccccc3C2)cc1 (stereo not given),67.8%
8,CCOc1ccc(C(=O)NCCc2ccccc2)cc1,63.9%
9,CC(C)C(=O)N[C@H]1[C@H]([C@H](O)[C@H](O)CO)OC(C(=O)O)=C[C@@H]1N=[N+]=[N-],56.6%
10,CN(C)CC(=O)Nc1ccc2[nH]c(=O)c3ccccc3c2c1,59.3%
11,CCCCOC(=O)Nc1cc2nc(C3CCCCC3)[nH]c2cc1N(CC)CC,72.1%
12,Nc1nc(O)c(Br)c(-c2cccc(Cl)c2)n1,61.7%
13,O=c1nc(N2CCN(CC3CCCCC3)CC2)sc2c([N+](=O)[O-])cc(C(F)(F)F)cc12,57.6%
14,CC1(C)Cc2c(C#N)c(SCCc3ccccc3)nc(N3CCOCC3)c2CO1,81.4%
15,CC(C)(C)OC(=O)NCc1ccc(C(=O)N[C@H]2CCOC2=O)cc1,65.7%
16,O=C(NCc1ncc(C(F)(F)F)cc1Cl)c1c(Cl)cccc1Cl,74.8%
17,COc1cc(C(C(=O)NC2CCCCC2)N(C(=O)Cc2c[nH]c3ccccc23)c2ccc(C(C)C)cc2)cc(OC)c1OC (stereo not given),66.3%
18,COc1ccc2sc3c(c2c1)NC(C)CNC3=O (stereo not given),82.1%
19,O=C(Nc1ccc(-c2ccccc2)cc1)C1=C(O)C(Cc2ccccc2)OC1=O (stereo not given),69.3%
20,O=C(CCc1ccc2c(c1)OCO2)NCc1ccc(-c2ccccc2F)cc1,65.7%
